Read-outs that look alike come from different tables or passages of the source.

Among the data in PMC11062922 (Nature Chemical Biology, 2023) are potency estimated from few doses values, retold here.

Holding throughout (design): species or system human, MV4-11 + K-562 + COLO205 + SK-N-BE2 + OVCAR-8
The subject of one assay is ACAD8. To be noted: read-out: apparent Kd, compound concentrations: 100 nM and 1000 nM (sheet 'Samples'), n = 1.
The next assay deals with BMPR2. To be noted: read-out: apparent Kd, compound concentrations: 100 nM and 1000 nM (sheet 'Samples'), n = 1.
Another assay relates to CAMK2D. To be noted: read-out: apparent Kd, compound concentrations: 100 nM and 1000 nM (sheet 'Samples'), n = 1.
The subject of a further assay is CSNK1G3. To be noted: read-out: apparent Kd, compound concentrations: 100 nM and 1000 nM (sheet 'Samples'), n = 1.
Another assay relates to DCTPP1. To be noted: read-out: apparent Kd, compound concentrations: 100 nM and 1000 nM (sheet 'Samples'), n = 1.
A further assay has as its system DDR2. The note with it: read-out: apparent Kd, compound concentrations: 100 nM and 1000 nM (sheet 'Samples'), n = 1.
A further assay deals with EGFR. To be noted: read-out: apparent Kd, n = 1.
The subject of another assay is ERN1. To be noted: read-out: apparent Kd, compound concentrations: 100 nM and 1000 nM (sheet 'Samples'), n = 1.
The subject of the next assay is LIMK1. The note with it: read-out: apparent Kd, compound concentrations: 100 nM and 1000 nM (sheet 'Samples'), n = 1.
For the next assay, the system named is MAP2K6. To be noted: read-out: apparent Kd, n = 1.
In the next assay the test system is MET. The note with it: read-out: apparent Kd, n = 1.
A further assay has as its system MST1R. To be noted: read-out: apparent Kd; compound concentrations: 100 nM and 1000 nM (sheet 'Samples'), CATDS: 4.6001362310290703E-3; n = 1.
Another assay concerns NEK3. To be noted: read-out: apparent Kd; compound concentrations: 100 nM and 1000 nM (sheet 'Samples'), CATDS: 4.0159133314047798E-3; n = 1.
In the next assay the test system is SIK3. To be noted: read-out: apparent Kd, compound concentrations: 100 nM and 1000 nM (sheet 'Samples'), n = 1.
In another assay the test system is TAOK3. To be noted: read-out: apparent Kd; compound concentrations: 100 nM and 1000 nM (sheet 'Samples'), CATDS: 4.5729665408397397E-3; n = 1.
The next assay relates to TBK1. To be noted: read-out: apparent Kd, n = 1.
A further assay concerns VDAC3. To be noted: read-out: apparent Kd, compound concentrations: 100 nM and 1000 nM (sheet 'Samples'), n = 1.
A further assay has as its system PRKX;PRKY. The note with it: read-out: apparent Kd, n = 1.
The test system of the next assay is CAMK4. To be noted: read-out: apparent Kd; compound concentrations: 100 nM and 1000 nM (sheet 'Samples'), CATDS: 7.8205742217562803E-3; n = 1.
The mark [1] stands for this setting: compound concentrations:100 nM and 1000 nM (sheet 'Samples').

On to `Cn1ncc2c(N)ncnc21` [SKF-18267], for which the potency estimated from few doses in the assay with ACAD8 (CATDS: 3.4609202589527301E-3) is 2010 nM; with BMPR2 (CATDS: 4.3596889964012502E-3), 1090 nM; with CAMK2D (CATDS: 7.0756718203265796E-3), 441 nM; in the assay on CSNK1G3 (CATDS: 4.4654853896455996E-3), 1030 nM; in the assay on DCTPP1 (CATDS: 4.22997641527893E-3), 1170 nM; in the assay with DDR2 (CATDS: 4.5419231694641699E-3), 994 nM. Besides, the potency estimated from few doses with EGFR (compound concentrations: 100 nM and 1000 nM (sheet 'Samples'), CATDS: 3.5324220214717501E-3) was 1890 nM; with ERN1 (CATDS: 4.2148373609633104E-3), 1180 nM; with LIMK1 (CATDS: 4.4629455520233396E-3), 1030 nM; with MAP2K6 (compound concentrations: 100 nM and 1000 nM (sheet 'Samples'), CATDS: 4.6544489898713796E-3) it was 943 nM; in the assay with MET (compound concentrations: 100 nM and 1000 nM (sheet 'Samples'), CATDS: 4.2018834707484203E-3), 1190 nM; in the assay on MST1R it was 967 nM. For the same compound, the potency estimated from few doses in the assay with NEK3 is 1320 nM; in the assay on SIK3 (CATDS: 3.59529212961178E-3), 1790 nM; in the assay on TAOK3 it was 979 nM; in the assay with TBK1 (compound concentrations: 100 nM and 1000 nM (sheet 'Samples'), CATDS: 5.0307170658674197E-3), 804 nM; with VDAC3 (CATDS: 4.6944952504306397E-3) it was 926 nM.

Consider `O=C1N=C(NCCc2ccc(Cl)cc2)S/C1=C\c1ccc2ncccc2c1` [RO4498479-000], for which the potency estimated from few doses in the assay with EGFR (compound concentrations: 100 nM and 1000 nM (sheet 'Samples'), CATDS: 6.9080879323699202E-3) was 1730 nM.

With `CN(c1ccc(NC(=O)N2CCN(CCCN3CCOCC3)CC2)cc1)c1ccnc(Nc2ccc(CS(C)(=O)=O)cc2)n1.Cl` [GW830899A], the potency estimated from few doses in the assay on CAMK2D (CATDS: 3.7668858732559402E-2) is 430 nM; with EGFR (compound concentrations: 100 nM and 1000 nM (sheet 'Samples'), CATDS: 1.7872150639672801E-2) it was 2150 nM.

Consider `Cc1ccc(Nc2ccnc(Nc3ccc4c(c3)CS(=O)(=O)C4)n2)cc1O.Cl` [GW579362A], for which the potency estimated from few doses in the assay with CAMK2D (CATDS: 4.2472769063291602E-2) is 502 nM.

For `CNC(=O)c1ccccc1Nc1nc(Nc2ccc(N3CCOCC3)cc2)ncc1Cl.Cl` [GSK1576028A], the potency estimated from few doses in the assay on EGFR (setting [1]) is 580 nM; in the assay with MET (setting [1]), 68.1 nM; in the assay with TBK1 (setting [1]), 395 nM.

With `CCn1c(-c2nonc2N)nc2c(C#CC(C)(C)O)nc(OCCNC)cc21.Cl` [GSK949675A], the potency estimated from few doses in the assay on PRKX;PRKY (setting [1]) is 355 nM.

`CCOC(=O)N1CCC(n2cnc(-c3ccc(F)cc3)c2-c2ccnc(N)n2)CC1` [SB-219952]: the results for the potency estimated from few doses in the assay on CAMK4, with DDR2 (CATDS: 9.5517965767772696E-3) and in the assay on ERN1 (CATDS: 7.4915709296516997E-3) were 1850 nM, 979 nM and 2200 nM, respectively.

Turning to `COc1ccc(Nc2ncc(C#N)c(Nc3ccccc3C(N)=O)n2)cc1N1CCN(C)CC1.Cl` [GSK1558669A], the potency estimated from few doses in the assay with DDR2 (CATDS: 6.40385177631159E-3) was 1140 nM; in the assay with ERN1 (CATDS: 5.84806980625629E-3) it was 2140 nM; with LIMK1 (CATDS: 6.2092464562502302E-3) it was 1380 nM; in the assay with MET (compound concentrations: 100 nM and 1000 nM (sheet 'Samples'), CATDS: 6.0762727664259702E-3), 1600 nM; in the assay with SIK3 (CATDS: 6.59336570259887E-3), 968 nM; with TBK1 (compound concentrations: 100 nM and 1000 nM (sheet 'Samples'), CATDS: 1.0324038658374401E-2) it was 172 nM.

Consider `CN(c1ccc(NC(=O)Nc2cccc(Cl)c2)cc1)c1ccnc(N)n1.Cl` [GW830707A], for which, in the assay on PRKX;PRKY (compound concentrations: 100 nM and 1000 nM (sheet 'Samples'), CATDS: 1.5379195282256401E-2), the potency estimated from few doses is 134 nM.

For the compound `CCn1c(-c2nonc2N)nc2c(C#CC(C)(C)O)nc(O[C@@H](CN)c3ccccc3)cc21.O=C(O)C(F)(F)F` [GSK1007102B], the potency estimated from few doses in the assay with MAP2K6 (setting [1]) was 1690 nM; with PRKX;PRKY (setting [1]), 83.5 nM.

In the case of `CCN(CC)Cc1ccc(Nc2nccc(-c3cnn4ncccc34)n2)cc1` [GW780056X], the potency estimated from few doses with CAMK2D (CATDS: 2.8805291945328802E-2) was 472 nM.

Consider `O=C(O)C(F)(F)F.O=c1[nH]ccc2nc(N[C@@H]3CCNC3)nc(Nc3ccc4c(c3)S(=O)(=O)CC4)c12` [GSK2181306A], for which the potency estimated from few doses was 68.7 nM with BMPR2 (CATDS: 3.4513086619766098E-2) and 1060 nM with CSNK1G3 (CATDS: 9.3335280079581504E-3).

Turning to `COc1ccc(-c2cc3c(N)ncnc3o2)cc1` [GW642138X], the potency estimated from few doses in the assay on ACAD8 (CATDS: 9.2281876473195495E-2) was 2170 nM; in the assay with VDAC3 (CATDS: 9.45617395095774E-2), 2060 nM.

Take `c1ccc(-c2n[nH]cc2Nc2ccnc3ccccc23)nc1` [GW694077X]: the potency estimated from few doses in the assay on DCTPP1 (CATDS: 2.52871729428043E-2) is 1400 nM.
